Source: PubChem BioAssay (Tox21)
Inconclusive results are not listed. A call without a number means that no potency is given here. Activity calls are given as the source filed them. The call rests on the fitted dose curve.

The compounds below were run against 5-hydroxytryptamine receptor 2A (Homo sapiens) (UniProt P28223) (assay: 5-hydroxytryptamine receptor 2A (HTR2A) small molecule antagonists, cell-based qHTS assay (AID 1963586; further: nearly all actives have a fitted effect of over 45% in size)). Conditions: HTR2A-CHO cells, DOI-induced calcium flux, fluorescence; series mostly up to 61.5 µM.
Chain of 5-hydroxytryptamine receptor 2A (Homo sapiens) (P28223 whole entry, looked up): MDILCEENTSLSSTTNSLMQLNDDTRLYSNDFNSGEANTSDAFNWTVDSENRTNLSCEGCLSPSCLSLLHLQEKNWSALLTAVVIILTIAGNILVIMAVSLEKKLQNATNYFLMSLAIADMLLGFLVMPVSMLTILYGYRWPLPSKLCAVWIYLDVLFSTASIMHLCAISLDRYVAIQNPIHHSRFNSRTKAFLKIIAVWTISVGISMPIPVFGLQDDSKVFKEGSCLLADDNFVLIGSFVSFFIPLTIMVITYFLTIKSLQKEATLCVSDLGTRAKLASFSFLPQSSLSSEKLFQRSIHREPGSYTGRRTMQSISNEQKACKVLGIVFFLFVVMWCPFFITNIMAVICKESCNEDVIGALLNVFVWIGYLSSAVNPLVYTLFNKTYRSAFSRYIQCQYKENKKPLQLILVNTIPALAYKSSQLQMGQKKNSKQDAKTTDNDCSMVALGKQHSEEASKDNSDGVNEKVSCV
Text: National Center for Advancing Translational Sciences [NCATS]
Division of Preclinical Innovation [DPI]
U.S. Environmental Protection Agency [EPA]
National Institutes of Environmental Health Sciences [NIEHS]
National Toxicology Program [NTP]
U.S. Food and Drug Administration [FDA]
The HTR2A receptor is a subtype of the 5-HT2 receptor that belongs to the serotonin receptor family and is a G protein-coupled receptor (GPCR). The HTR2A-CHO cell line stably expressing human 5-hydroxytryptamine receptor 2A (HTR2A) can be used for screening antagonists of interactions between 5-HT2 and its ligands. The HTR2A-CHO calcium flux assay is a homogeneous fluorescence-based assay for detecting the intracellular calcium level using FDSS kinetic plate reader system.
Tox21 Assay Protocol Summary:
HTR2A-CHO cells were dispensed at 2000 cells/3uL/well in 1536-well black-clear bottom plates using a Multidrop Dispenser. After the assay plates were incubated at a 37 C/5% CO2 incubator for 18 h, 3 uL of Dye Loading Buffer was transferred to the assay plate by a Flying Reagent Dispenser. The assay plates were incubated at 37 C for 1h. For antagonist mode, 23 nL of compounds dissolved in DMSO, positive controls or DMSO only was transferred to the assay plate by a pin tool. After 5 min incubation at room temperature, 1.5 uL of 4-Iodo-2,5-dimethoxy-alpha-methylbenzeneethanamine hydrochloride (DOI) at 4nM was added to each well. The fluorescence intensity in the plates was measured using FDSS 7000EX kinetic plate reader for 3 min at 1 sec intervals.

| Compound | Potency | activity, negative = inhibition |
| --- | --- | --- |
| C=C(C)C(=O)OCCC(F)(F)C(F)(F)C(F)(F)C(F)(F)C(F)(F)C(F)(F)F | inactive | – |
| CCCC(=O)OCc1ccccc1 | inactive | – |
| O=C(O)c1cccnc1C(=O)O | inactive | – |
| C=CC(C)(CCC=C(C)C)OC=O (stereo not given) | inactive | – |
| CCCc1ccc(O)cc1 | inactive | – |
| O=C1OC(=O)c2c(Cl)c(Cl)c(Cl)c(Cl)c21 | inactive | – |
| O=C(O)c1cc(=O)[nH]c(=O)[nH]1 | inactive | – |
| CCCCCCCC/C=C\CCCCCCCC(=O)OCCCC | – | -6.13% [at 12.7 µM] (inactive) |
| c1coc(CNc2ncnc3nc[nH]c23)c1 | inactive | – |
| OC[C@H]1O[C@@](CO)(O[C@H]2O[C@H](CO)[C@@H](O)[C@H](O)[C@H]2O)[C@@H](O)[C@@H]1O | inactive | – |
| CCN(CC)c1ccc(C(=O)c2ccccc2C(=O)O)c(O)c1 | inactive | – |
| N#CC1(O)CCCCC1 | inactive | – |
| CCc1c(C(=O)O)c(=O)cnn1-c1ccc(Cl)cc1 | inactive | – |
| COc1ccccc1C=O | inactive | – |
| CCCCN(CCCC)CCCCCCN(CCCC)CCCC | inactive | – |
| COc1ccc2cc(C=O)ccc2c1 | inactive | – |
| O=C[C@H](O)[C@@H](O)[C@H](O)[C@H](O)CO | inactive | – |
| CC(C)(C)c1ccc(S)cc1 | inactive | – |
| Nc1cccc(N)n1 | inactive | – |
| CCOC(=O)CC(C(C)=O)C(C)=O | inactive | – |

| Compound | Potency | activity, negative = inhibition |
| --- | --- | --- |
| CCCCCCCCCCCCCCCCBr | – | 4.99% [at 12.7 µM] (inactive) |
| Cn1cnc2c(F)c(Nc3ccc(Br)cc3Cl)c(C(=O)NOCCO)cc21 | inactive | – |
| CCn1cc(C(=O)O)c(=O)c2cc3c(cc21)OCO3 | inactive | – |
| CCC(C)CO (stereo not given) | inactive | – |
| CCC(C)SSC(C)CC (stereo not given) | inactive | – |
| CCO[Si](OCC)(OCC)c1ccccc1 | inactive | – |
| CCCCCCOCCOCCO | inactive | – |
| NCc1cccc(CN)c1 | inactive | – |
| Cc1ccc(C2OC[C@@H]3OC(c4ccc(C)cc4)O[C@H]([C@H](O)CO)[C@@H]3O2)cc1 (stereo not given in full) | inactive | – |
| CCC(C)NC(N)=O (stereo not given) | inactive | – |
| CC(=O)Oc1ccccc1C(=O)Nc1ncc([N+](=O)[O-])s1 | inactive | – |
| NC(=O)c1ccccc1Cl | inactive | – |
| C/C(=C1\CCOC(=O)S1)N(C=O)Cc1cnc(C)nc1N | inactive | – |
| O=C(O)CONC(=O)c1ccccc1 | inactive | – |
| O=Cc1cccc([N+](=O)[O-])c1 | inactive | – |
| FC(F)(F)c1ccccc1-n1ccnc1 | inactive | – |
| O=[N+]([O-])c1ccc(CCO)cc1 | inactive | – |
| CC(=O)OCCOCCOCCOC(C)=O | inactive | – |
| NC/C=C/C(=O)O | inactive | – |
| CC(=O)O[C@H]1C[C@@H]2CC[C@@]1(C)C2(C)C | inactive | – |
